In the library only some 19% were active in any assay of this set; here they are far more common.
HT1080-NT tox: qHTS for induction of synthetic lethality in tumor cells producing 2HG: qHTS for the HT-1080-NT fibrosarcoma cell line | HT-1080-NT fibrosarcoma viability, CellTiter-Glo ATP luminescence, 48 h | Potency, µM (titrated, usually from 46.1 µM), most hits filed as cytotoxic | actives 1.6% (n = 360,000);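 further: NT is the 2HG producing partner of a matched IDH1 knockdown line; nearly all actives have a fitted effect of over 55% in size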
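Luminescent CellTiter-Glo readout after 48 hours of compound exposure at 37 degrees C defined viability of HT-1080-NT cells. Activity was normalized to DMSO wells and cell-free media wells; concentration-response curves were fitted and assigned curve classes.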
TDP1 cell noCPT: qHTS for Inhibitors of human tyrosyl-DNA phosphodiesterase 1 (TDP1): qHTS in cells in absence of CPT; Potency, µM (doses to about 46.2 µM), actives largely listed as inhibitors; actives 15% (n = 420,000); DT40 Tdp1-/- hTDP1 cells, no CPT, ATP luminescence, 48 h; further: nearly all actives have a fitted effect of over 55% in size
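Camptothecin absent (DMSO only). Human TDP1-complemented DT40 knockout cells, 400 cells/well, 37 °C for minimum 48 hr; ATP measured via CellTiter-Glo, 30 min dark incubation, luminescence.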
KB-V1 MDR tox: qHTS assay for MDR1-selective chemotherapeutics: Primary screen using the drug-selected MDR subline cells KB-V1; Potency, µM (series often up to 46.1 µM), usual class: cytotoxic; actives 3.4% (n = 400,000); KB-V1 MDR cells viability, CellTiter-Glo, 72 h; further: nearly all actives have a fitted effect of over 60% in size
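Compound-treated KB-V1 multidrug-resistant cells, 72 h, 37 degrees C; viability by CellTiter-Glo. Fitted qHTS curves give the values.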
HT1080 IDH1KD tx: qHTS for induction of synthetic lethality in tumor cells producing 2HG: qHTS for the HT-1080-IDH1KD cell line; actives 2% (n = 360,000); Potency, µM (series often up to 46.1 µM), most hits filed as cytotoxic; HT-1080 IDH1 knockdown viability, ATP luminescence, 48 h
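CellTiter-Glo luminescence after 48 h compound exposure at 37 degrees C of IDH1-knockdown HT-1080 cells in 5% FBS RPMI. %Activity scaled between DMSO wells and cell-free media wells, with curves fitted and assigned curve classes.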
TDP1 cell CPT: qHTS for Inhibitors of human tyrosyl-DNA phosphodiesterase 1 (TDP1): qHTS in cells in presence of CPT; chicken DT40 Tdp1-/-;hTDP1 cells + 20 nM CPT, ATP luminescence, 48 h; Potency, µM (doses to about 46.2 µM), actives largely listed as inhibitors; actives 12% (n = 420,000); further: nearly all actives have a fitted effect of over 55% in size
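Chicken DT40 Tdp1-/- cells stably complemented with human TDP1 were seeded at 400 cells/well in medium containing 20 nM camptothecin, exposed to pin-transferred compounds, and grown at 37 °C for at least 48 hr. Viability was read as ATP luminescence.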
KB-3-1 tox: qHTS assay for MDR1-selective chemotherapeutics: Primary screen using the parental adenocarcinoma cell KB-3-1; Potency, µM (highest dose often 46.1 µM), usual class: cytotoxic; AID 1347075, 2019; KB-3-1 viability, CellTiter-Glo ATP luminescence, 72 h; actives 1.4% (n = 400,000); further: nearly all actives have a fitted effect of over 60% in size
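KB-3-1 cells, DMEM (no phenol red) + 10% FBS; compound by pin transfer, 72 h, 37 °C. Readout: CellTiter-Glo luminescence after 10 min. Data normalized, curve-fitted.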
Large screens that a line does not name were inactive. The call rests on the fitted dose curve; in most records, active means well fitted curve in the direction sought with a large enough effect; inconclusive means small, poorly fitted or top-dose-only effect, or another doubt; inactive means no such curve, though single readings can be large; an effect the other way counts as inactive or inconclusive.

COc1ccc(OC)c(CCNC(=O)c2cccc(NC(=O)C3=C(C)OCCS3)c2)c1	HT1080-NT tox inconclusive, TDP1 cell noCPT inconclusive, HT1080 IDH1KD tx inconclusive, TDP1 cell CPT inconclusive
Cc1cccc(C(=O)NC(=S)NNC(=O)c2cccs2)c1	TDP1 cell noCPT inconclusive, KB-V1 MDR tox inconclusive, HT1080 IDH1KD tx inconclusive
CCCn1c(=N)n(CCOc2ccc(OC)cc2)c2ccccc21	HT1080-NT tox inconclusive, TDP1 cell noCPT 18µM, HT1080 IDH1KD tx inconclusive, TDP1 cell CPT 16µM, KB-3-1 tox inconclusive
CCc1c(C)sc(NC(=O)c2ccoc2C)c1C(N)=O	TDP1 cell noCPT inconclusive, KB-V1 MDR tox inconclusive, TDP1 cell CPT inconclusive
COc1ccccc1N1CCN(C(=O)Cc2c(C(=O)O)c(C)cn2C)CC1	none (no result: HT1080-NT tox, HT1080 IDH1KD tx)
Cc1ccc2nc(-c3ccc(NC(=O)CSc4ccccc4)cc3)[nH]c2c1	HT1080-NT tox inconclusive, TDP1 cell noCPT 16.4µM, HT1080 IDH1KD tx 12.6µM, TDP1 cell CPT 10.3µM
COc1ccc(NC(=O)CSc2nc3ccccc3nc2N2CCCCC2)cc1	TDP1 cell noCPT inconclusive, TDP1 cell CPT inconclusive
N#Cc1ccc(NC(=O)COCc2cc(-c3ccc(F)cc3)on2)cc1	TDP1 cell noCPT 21µM, KB-V1 MDR tox inconclusive, TDP1 cell CPT inconclusive (no result: HT1080-NT tox, HT1080 IDH1KD tx)
CC1(C)CN(c2ccc(Br)cc2)C(=O)[C@H]1CC(=O)Nc1ccccc1	TDP1 cell noCPT inconclusive, TDP1 cell CPT inconclusive, KB-3-1 tox inconclusive
Cc1ccc(C(=O)N/N=C\c2ccc([N+](=O)[O-])s2)cn1	TDP1 cell noCPT 11.6µM, KB-V1 MDR tox inconclusive, TDP1 cell CPT 10.3µM, KB-3-1 tox inconclusive
NC(=O)c1ccc(CSc2nc3ccccc3s2)cc1	KB-V1 MDR tox inconclusive, KB-3-1 tox inconclusive
Cc1ccccc1OCC(=O)Nc1ccc2c(c1)OCCO2	TDP1 cell noCPT inconclusive
O=C(CN1C(=O)/C(=C\c2ccc(F)cc2)Oc2ccccc21)N1CCN(c2ccccn2)CC1	TDP1 cell noCPT inconclusive, KB-V1 MDR tox 7.3µM, TDP1 cell CPT inconclusive
N#Cc1ccccc1NC(=O)C(=O)NCC(c1ccc2c(c1)OCO2)N1CCN(c2ccccc2)CC1 (stereo not drawn)	TDP1 cell noCPT 8.2µM, TDP1 cell CPT inconclusive (no result: HT1080-NT tox, HT1080 IDH1KD tx)
Cc1ccc2c(=O)cc(C(=O)Nc3ccc(S(=O)(=O)N4CCCCCC4)cc3)oc2c1	none (no result: HT1080-NT tox, HT1080 IDH1KD tx)
Cc1cccc(N2C(=O)CC(c3ccc(F)cc3)C3=C2COC3=O)c1 (stereo not drawn)	KB-V1 MDR tox inconclusive
Cc1cccc(C)c1OCC(=O)Nc1ccc2c(c1)OCCO2	TDP1 cell noCPT inconclusive, KB-V1 MDR tox inconclusive, TDP1 cell CPT 18.4µM, KB-3-1 tox 23.1µM
CCN(CC)CCNC(=O)c1ccc(NC(C)=O)cc1	none
COc1cccc(C(C)(O)c2nc(-c3ccc(F)cc3OC)cs2)c1 (stereo not drawn)	HT1080-NT tox inconclusive, TDP1 cell noCPT inconclusive, HT1080 IDH1KD tx inconclusive, TDP1 cell CPT 23µM
Nc1cc(=O)[nH]c(SCCSc2cc(Cl)ccc2Cl)n1	KB-V1 MDR tox 0.41µM, TDP1 cell CPT inconclusive, KB-3-1 tox 0.73µM
Cc1ccc(-c2nc(-c3cc4c([nH]c3=O)CC(C)(C)CC4=O)sc2C)cc1	TDP1 cell noCPT inconclusive, TDP1 cell CPT inconclusive (no result: HT1080-NT tox, HT1080 IDH1KD tx)
